Screening data from PubChem.
PLCg1 inh = inhibitors of human phospholipase C gamma1. P19174. purified PLC-gamma1, fluorogenic substrate, fluorescence. inhibition, % at 12.2 µM. 0.84% of 370,000 active; in the data active = inhibition above about 9.5%
ADAM10 inh = ADAM10 inhibition, QFRET primary screen; recombinant ADAM10, EDANS/DABCYL FRET peptide cleavage, 3 h; 0.62% of 370,000 active; inhibition, % at 7 µM; AID 720582;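 active = inhibition above a per-campaign cutoff equal to the mean of compounds falling between control-based bounds plus 3 SD, cut at about 20% in these data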;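 note: 0% = DMSO wells while the 100% control is not disclosed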
PLCb3 inh = PLC-beta3 (human) inhibition, primary screen | 0.18% of 370,000 active | Q01970 | Purified PLC-beta3, fluorogenic substrate, fluorescence | inhibition, % at 12.2 µM;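 note: 0% = median of compound wells on plate and 100% = full blocker control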
KLK7 zymogen act = proKLK7 (human) activation, primary screen; P49862; purified proKLK7, EDANS-DABCYL substrate fluorescence; 100% is mature enzyme control, 0% vehicle; activation, % at 7 µM; 0.9% of 370,000 active; AID 652039;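 active = activation above the mean of all tested compounds plus 3 SD, computed per campaign excluding outliers beyond control limits, cut at about 13% in these data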
ADAM17 inh = inhibitors of human ADAM17. P78536. recombinant ADAM17, EDANS/DABCYL FRET peptide cleavage. 0.83% of 370,000 active. AID 720648. inhibition, % at 6.95 µM;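 active = inhibition above the mean of compounds lying between control limits plus 3 SD, set per campaign, cut at about 8.5% in these data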;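 note: 0% = DMSO-only wells as the low control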
PLCg1 ctr = counter-screen for PLC-beta3 inhibitors: inhibitors of human PLC-gamma1; shares compounds with PLCg1 inh; purified PLC-gamma1, fluorogenic substrate, fluorescence; inhibition, % at 12.3 µM; 3.1% of 3,300 active; in the data active = inhibition above about 9.5%
PLCb3 confirm = human PLC-beta3 inhibition, confirmation; shares compounds with PLCg1 inh; purified PLC-beta3, fluorogenic substrate fluorescence; inhibition, % at 12.3 µM; 1% of 3,300 active
The depositor's hits bear a star; i = inactive; nt = no result given. Sampled rows, rich in hits. Any-hit rate of the full collection: about 2.9%. Cut-off read from the data, not from the text of the source, unless noted: active = inhibition above about 11%; inactive = the rest.

SMILES	PLCg1 inh	ADAM10 inh	PLCb3 inh	KLK7 zymogen act	ADAM17 inh	PLCg1 ctr	PLCb3 confirm
Cc1ccccc1OCC(=O)Nc1sc2c(c1C#N)CC(C)(C)NC2(C)C	6	9	-4	0	4	nt	nt
CC1(C)CC(N2CCCC2)=CC(=[N+]2CCCCC2)C1	12*	12	5	0	1	-5	3
Cc1ccc(NC(=O)Cn2nnc(C(=O)NCc3ccccc3)c2N)cc1C	11*	9	0	-1	1	-3	-1
CC(=O)Nc1ccc(S(=O)(=O)N2CCC(C(=O)NCCC(=O)Nc3ccccc3)CC2)cc1	-3	1	-8	0	-2	nt	nt
Cc1ccc(NC(=S)Nc2cc(-c3ccccc3)[nH]n2)cc1Cl	2	16	3	0	4	nt	nt
COc1ccc(C2C3=C(N=C4SCC(=O)N42)c2ccccc2CC3)cc1 (stereo unspecified)	-8	-25	-10	-1	-7	nt	nt
CN(C)S(=O)(=O)N1CCC(Oc2cccc(C(=O)NCCC3=CCCCC3)c2)CC1	11*	-8	-10	0	-1	-12	-1
Cc1ccnc(NC(=O)C23CC4CC(CC(C4)C2)C3)c1	8	9	11*	0	6	-2	-2
O=C(NC(=S)NN1CCCCC1c1cccnc1)c1ccc(Br)cc1 (stereo unspecified)	0	-7	-3	1	-6	nt	nt
COc1ccc(NC(=O)CCN2CCCCC2)cc1	1	-1	-1	0	-4	nt	nt
CCCC(O)(c1ccccc1)C(CN1CCOCC1)c1ccccc1 (stereo unspecified)	2	-3	0	-1	-1	nt	nt
COc1ccc(CC(=O)N2CCCC(CNC(=O)c3ccccc3Cl)C2)cc1 (stereo unspecified)	6	8	-1	-1	0	nt	nt
COc1cccc(CNC(=O)c2cccnc2Sc2ccc(C)cc2C)c1	1	-2	-8	0	-1	nt	nt
CCN(CC)S(=O)(=O)c1ccc(F)cc1	11*	6	7	0	5	4	3
O=C(COC(=O)c1c(Cl)cccc1Cl)Nc1cc(Cl)ccc1Oc1ccccc1	11*	6	4	0	5	-6	-6
O=C(c1ccc(CS(=O)Cc2ccc(Cl)cc2)o1)N1CCN(c2ccccn2)CC1 (stereo unspecified)	5	-5	-13	-1	1	nt	nt
COc1ccc2c(c1)c[n+](C)c1c3cc(OC)c(OC)cc3ccc21	-20	-27	-26	-2	-6	nt	nt
NC(N)=NC(N)=Nc1ccc2ccccc2c1	-1	-1	0	-1	-2	nt	nt
O=C(c1ccco1)N1CCN(C(=O)c2cc3ccccc3oc2=O)CC1	0	2	-7	0	-5	nt	nt
CCCCNC(=S)NNC(=O)c1csc(CC)c1	-2	-1	14*	0	0	-7	13*
NC(=O)C1CCN(c2oc(/C=C/c3ccccc3)nc2S(=O)(=O)c2ccccc2)CC1	1	-3	-5	-1	4	nt	nt
Cc1ccc(-c2cc(C(=O)N3CCCC3)c3ccccc3n2)s1	i	i	i	2	i	nt	nt
Oc1cc2c(cc1O)[C@H]1c3ccc(O)c(O)c3OC[C@@]1(O)C2	-2	-1	-6	10	-2	nt	nt
CCOc1ncccc1C(=O)OCC(=O)c1c(N)n(C)c(=O)n(C)c1=O	8	7	11*	0	3	-6	-3
CCCn1nc(C(=O)NCC(C)(C)N2CCOCC2)c2ccccc2c1=O	9.7*	12	9	0	0	-3	-1
SMILES	PLCg1 inh	ADAM10 inh	PLCb3 inh	KLK7 zymogen act	ADAM17 inh	PLCg1 ctr	PLCb3 confirm
CCc1ccccc1NC(=O)CN1CCN(C(=O)CNC(=O)c2ccc(N3CCCC3=O)cc2)CC1	12*	3	-4	0	2	-4	2
O=C1CN(C(=O)c2ccccc2F)C(c2ccccc2)c2cc(Cl)ccc2N1 (stereo unspecified)	10*	18	-5	1	1	-4	0
CS(=O)(=O)N(Cc1ccc(C(=O)NC2CCCC2)cc1)c1ccccc1	13*	8	1	0	6	-6	-14
CC(C(=O)Nc1ccccc1C(=O)N1CCOCC1)N(c1ccccc1)S(C)(=O)=O (stereo unspecified)	3	-6	0	0	3	nt	nt
CCC(C)NCCCCOc1ccc(Cl)cc1C (stereo unspecified)	12*	-2	4	-1	3	7	3
COc1ccccc1NC(=O)c1ccccc1S(=O)(=O)c1ccc([N+](=O)[O-])cc1	9.8*	3	-1	0	2	-2	-2
CCCC(O)(c1ccc(Cl)cc1)C(CN1CCOCC1)c1ccccc1 (stereo unspecified)	11*	1	3	0	4	5	2
O=C(CCCCCNC(=O)N1CCn2c1nc1ccccc12)NCc1ccc(F)cc1	11*	2	0	0	3	-5	-4
CC(=O)c1cccc(CN2CCC(CO)(CCOc3ccccc3)CC2)c1	8	-5	7	1	0	nt	nt
CNc1ncc(C(=O)C(C)(C)C)s1	11*	-7	7	1	-3	2	6
Cc1ccc(C(=O)NCCN2C3=NC[C@@H](Cc4ccccc4)N3C[C@H]2Cc2ccc(O)cc2)cc1Br	9.9*	3	4	0	-3	1	0
Cc1ccccc1NC(=O)c1cccc(C(=O)Nc2ccccc2C)c1	12*	-1	3	0	4	-1	2
COc1cccc(C(=O)NNC(=O)CCC(=O)O)c1	9.9*	0	-3	1	7	-9	-5
COc1ccc(CN2C(=O)c3ccccc3C2=O)cc1C(=O)N(C)CC(=O)Nc1c(C)cccc1C	2	4	0	0	2	nt	nt
COc1cccc(CN(C)C(=O)COc2cccc3c2OC(C)(C)C3)c1OC	13*	5	13*	0	5	-5	-4
C[C@H]1CN([C@@H](C)CO)C(=O)CCCn2nncc2CO[C@H]1CN(C)C(=O)Nc1ccc(N2CCCCC2)cc1	-4	-9	-7	0	-1	nt	nt
CCN(CC)C(=O)c1cc2c(=O)oc3ccccc3c2s1	11*	-7	6	-1	7	-5	-3
O=C1CC(N(O)c2ccccc2)C(=O)N1Cc1ccccc1 (stereo unspecified)	0	3	2	1	-3	nt	nt
CC(C)(C)OC(=O)C[C@@H]1C/C=C\C[C@@H](CC(=O)N(CCO)Cc2ccccc2)C(=O)N[C@H](Cc2c[nH]c3ccccc23)COC1=O	0	-2	-4	1	-1	nt	nt
